# According to PubChem BioAssay AID488922 (Johns Hopkins Ion Channel Center, 2010):
# The campaign covered roughly 310,000 compounds. About 3,800 (1.2%) were called active.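 The calls were made as follows: active = ratio B-score over 3 SD below the library mean, with starting fluorescence within 5 SD of its mean; inactive = the rest, inconclusive results apart.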 Many of the other results were omitted from the sample, so actives are more common in it than they were.
# Biological target: Potassium channel subfamily K member 9 (Homo sapiens) (UniProt Q9NPC2)
# Test: blockers of human TASK-3 (KCNK9) channel – HEK293 cells, thallium flux, primary screen (AID 488922);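 as to B-score: negative B-score means less thallium flux so channel inhibition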
# Settings: HEK293 KCNK9, FluxOR thallium flux fluorescence, at 10 µM; stronger effect = lower value
# Potassium channel subfamily K member 9 (Homo sapiens), sequence (Q9NPC2 whole entry, looked up): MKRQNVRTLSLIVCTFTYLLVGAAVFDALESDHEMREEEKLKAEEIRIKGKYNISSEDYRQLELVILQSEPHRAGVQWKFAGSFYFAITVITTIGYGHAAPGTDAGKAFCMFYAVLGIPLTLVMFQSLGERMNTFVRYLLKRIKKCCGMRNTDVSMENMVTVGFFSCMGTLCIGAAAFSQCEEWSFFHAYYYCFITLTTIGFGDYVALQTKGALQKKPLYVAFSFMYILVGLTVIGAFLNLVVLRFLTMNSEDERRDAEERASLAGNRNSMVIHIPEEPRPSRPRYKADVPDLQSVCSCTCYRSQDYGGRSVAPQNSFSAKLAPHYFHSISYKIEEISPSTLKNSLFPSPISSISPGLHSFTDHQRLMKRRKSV
row,SMILES,B-score
1,O=[N+]([O-])c1c(NCCO)cc(Sc2nc3ccccc3s2)c2nonc12,inactive
2,COc1ccccc1C1C(C#N)=C(N)Oc2c1c(-c1ccccc1)nn2-c1ccccc1 (stereo not given),inactive
3,CCOC(=O)Cn1c(-c2cccnc2Cl)nc2ccccc21,inactive
4,Cc1ccc(NS(=O)(=O)c2ccc(-c3ccc(=O)[nH]n3)o2)c(C)c1,inactive
5,O=C(O)CCS(=O)(=O)c1ccc(-c2ccccc2)cc1,inactive
6,O=C(Nc1ccc2c(c1)OCCO2)C(c1ccc(F)cc1)N1CCCCC1 (stereo not given),inactive
7,O=C(Cc1cccs1)N(CC1CCCO1)C1(C(=O)NC2CCCCC2)CCCCC1 (stereo not given),inactive
8,O=C(O)CN1CCN(C(c2ccccc2)c2ccccc2)CC1,inactive
9,CC(C)(C)SCCSC1=CC(=O)CC(c2ccccc2)C1 (stereo not given),inactive
10,COc1cccc(NC(=S)NCCCN2CCOCC2)c1,inactive
11,CCN(CC)C(=O)CN(c1cccc([N+](=O)[O-])c1)S(=O)(=O)c1ccccc1,inactive
12,O=C(Nc1ccccc1N1CCN(c2ccccc2)CC1)c1cccc(F)c1,inactive
13,CC(C)(C)Oc1ncc(Br)c(OC(C)(C)C)n1,inactive
14,CCCNC(=O)CN(Cc1ccccc1F)S(=O)(=O)c1ccc(C)cc1,inactive
15,O=C(CCNC(=O)c1ccc(Br)cc1)Nc1cccc(S(=O)(=O)N2CCCCC2)c1,inactive
16,COc1ccccc1C(c1nnnn1CC1CCCO1)N1CCN(c2ccccc2)CC1 (stereo not given),inactive
17,CCOC(=O)[C@@H]1[C@H]2COc3ccc(Br)cc3[C@H]2N2C(=O)N(c3ccc(Cl)cc3)C(=O)[C@@]12C,-10.9 (active)
18,CCOc1ccc(NS(=O)(=O)c2ccc(C(=O)NC3CCN(Cc4ccccc4)CC3)cc2)cc1,inactive
19,Cc1nc(N2CCN(c3ccccn3)CC2)c2c(C)c(C(=O)Nc3ccc(F)cc3)sc2n1,inactive
20,Cc1ccccc1-c1nc(CS(=O)(=O)CC(=O)NC(C)c2ccccc2)c(C)o1 (stereo not given),inactive
21,OCC[C@H]1C[C@H](O)[C@@H](O)[C@]2(CCCCO2)O1,inactive
22,COc1ccc(C2CC(c3cccs3)=NN2c2nc(C)c(C(C)=O)s2)cc1OC (stereo not given),inactive
23,COC(=O)C1=C(Nc2ccc(C)cc2)C=C(C)C(C(=O)OC)C1c1ccc(F)cc1 (stereo not given),-10.4 (active)
24,COC(=O)CSc1nc2ccccc2c(=O)n1Cc1ccccc1,inactive
25,CN(C)/C=C(\C#N)C(=O)c1cccnc1Oc1cccc(F)c1,inactive
26,Cc1ccc(-n2c(SCC(=O)Nc3ncc(Cl)cc3Cl)nc3ccccc32)cc1,inactive
27,C=CCOc1ccc(C(=O)Nc2ccccc2C(=O)N2CCCC2)cc1,inactive

row,SMILES,B-score
1,COc1cccc2cc(C(C)N(CCCN3CCOCC3)C(=O)Nc3ccc(Cl)cc3)oc12 (stereo not given),-9.66 (active)
2,CCC1=NN(C(=O)Cc2ccc([N+](=O)[O-])cc2)C(O)(c2ccc(Br)cc2)C1 (stereo not given),-9.93 (active)
3,O=c1oc2ccccc2cc1-c1csc(Nc2ccc(O)cc2)n1,inactive
4,CCC(c1nnnn1Cc1ccco1)N(Cc1cc2cc(OC)ccc2[nH]c1=O)C1CCCCC1 (stereo not given),inactive
5,O=C(COC(=O)/C(=C/c1cccs1)c1cccs1)NCc1ccccc1Cl,-9.72 (active)
6,CC(C)c1nnc(NC(=O)C2CC(=O)N(CCc3ccc(F)cc3)C2)s1 (stereo not given),inactive
7,COc1cccc(-c2ccc(SCC(=O)N3CCN(c4ccccc4)CC3)nn2)c1,inactive
8,O=C(c1cc(-c2ccc(O)cc2)on1)N1CCCc2ccccc21,inactive
9,Cc1cc2ccccn2c1C(=O)c1cccc(S(=O)(=O)N2CCOCC2)c1,inactive
10,CC1CCN(S(=O)(=O)c2nnc(NC(=O)COc3ccccc3F)s2)CC1,inactive
11,CCOc1ccc(/C=N/NC(=O)CSc2ccccn2)cc1O,inactive
12,CCCCn1c(N)c(N(CC(C)C)C(=O)c2cccc(S(=O)(=O)N3CCN(C(C)=O)CC3)c2)c(=O)[nH]c1=O,inactive
13,Cc1cccc(N2CCN(C(c3ccccc3)c3nnnn3CC3CCCO3)CC2)c1C (stereo not given),inactive
14,Cc1csc(=Nc2ccccc2)n1CCO,inactive
15,Cc1onc(-c2ccc(Cl)cc2)c1-c1ccnn1S(=O)(=O)c1ccc(Cl)cc1,-12.4 (active)
16,COC(=O)C1C(=O)NCC1c1ccc(C)cc1 (stereo not given),inactive
17,Cc1cccc(NC(=O)c2sc3nc(N4CCOCC4)c4c(c3c2N)CCCC4)c1,inactive
18,O=C(NC(=S)Nc1ccc2oc(=O)ccc2c1)c1ccc(-c2cccc(Cl)c2Cl)o1,inactive
19,CCNC(=O)NC(=O)C(C)OC(=O)c1cc(S(=O)(=O)N2CCCCCC2)ccc1OC (stereo not given),inactive
20,CC1=C(C(=O)OCc2ccccc2)C(c2ccco2)n2ncnc2N1 (stereo not given),inactive
21,CC1(c2cccc([N+](=O)[O-])c2)CC(C)(C)N(C(=O)c2ccccc2)c2ccccc21 (stereo not given),-7.5 (active)
22,CC(=O)Nc1ccc(/C=N/Nc2ccc(C(=O)c3c(C)cc4ccccn34)cc2[N+](=O)[O-])cc1,inactive
23,COc1cccc(-c2cc(C(=O)N3CCN(c4ccccc4OC)CC3)no2)c1,inactive
24,CN(Cc1c(F)cccc1Cl)C(=O)CNC(=O)c1ccc2c(c1)OCO2,inactive
25,Cc1ccc2nc3c(cc(C(=O)NCCc4ccccc4)c(=N)n3CC3CCCO3)c(=O)n2c1 (stereo not given),inactive
26,CC(OC(=O)c1ccccc1OCc1ccc(Cl)cc1)C(N)=O (stereo not given),inactive
27,COc1ccc(CCNC(=O)c2ccccc2OCc2ccccc2)cc1,-8.98 (active)

row,SMILES,B-score
1,O=C(Nc1cc(Cl)cc(Cl)c1)C(NCCCO)c1ccccc1 (stereo not given),-8.3 (active)
2,COc1ccc(C(=O)/C=C/c2cccnc2)c(OC)c1,inactive
3,O=C(Nc1ccc(Br)cc1)c1cccc(NC(=O)C2C3CC4OC(=O)C2C4C3)c1 (stereo not given),inactive
4,Cc1ccc(S(=O)(=O)Cc2cc(-c3ccc(Cl)cc3)no2)cc1,inactive
5,CC(Sc1nc2cc(Cl)ccc2s1)C(=O)Nc1ccc2c(c1)OCO2 (stereo not given),-7.35 (active)
6,O=c1[nH]c(CSc2ncc(-c3ccc(F)cc3)n2Cc2ccco2)nc2ccccc12,inactive
7,O=C(Cc1csc(Nc2nc(=S)[nH]c3ccccc23)n1)NCCCN1CCN(c2cccc(Cl)c2)CC1,inactive
8,COc1ccccc1C(=O)OCC(=O)NCCNC(=O)COC(=O)c1ccccc1OC,inactive
9,Cc1ccc(NC(=O)c2cc([N+](=O)[O-])ccc2Cl)c(O)c1,-10.2 (active)
10,COC(=O)c1ccc(C(NC(=O)OCc2ccccc2)/C(F)=C/[C@@H](C)C(=O)O)cc1 (stereo not given in full),inactive
11,Cc1noc(C)c1C(=O)Nc1ccccn1,inactive
12,CCCCn1c(=O)c(C(C)=O)c(O)c2ccccc21,inactive
13,CCc1ccc(NC(=O)NC(C)c2ccc3c(c2)OCO3)cc1 (stereo not given),inactive
14,S=c1nc2ccccc2c2nc(-c3cccnc3)[nH]n12,inactive
15,O=C(O)CSc1c2c(nc3cc(C(=O)Nc4cccc(C(F)(F)F)c4)ccc13)CCCC2,inactive
16,O=C(Nc1ccccc1-c1ccccc1)c1ccccc1[N+](=O)[O-],inactive
17,COc1ccc(-c2nc3cc([N+](=O)[O-])ccc3o2)cc1OC,inactive
18,O=C1/C(=C/c2cccs2)CCC1C1CCCC1 (stereo not given),inactive
19,CC1(C)CC(=O)CC2(C1)NCC(c1ccccc1Cl)c1c2[nH]c2ccccc12 (stereo not given),-14.9 (active)
20,Cc1cccc2cc(CN(Cc3ccc4c(c3)OCO4)Cc3nnnn3C3CCCC3)c(=O)[nH]c12,inactive
21,CC(c1ccco1)N(C(=O)Nc1ccccc1)C1CCCCC1 (stereo not given),inactive
22,O=C(OCCOCn1cc(Br)c(=O)[nH]c1=O)c1ccccc1,inactive
23,Cc1cc(=O)[nH]c(N/N=C/c2c(C)nn(-c3ccccc3Cl)c2Cl)n1,-6.92 (active)
24,Cc1ccc(C)c(NC(=O)CSc2nc3c(oc4ccccc43)c(=O)n2-c2ccccc2)c1,-7.91 (active)
25,CC(C)CC(=O)Nc1ccc(Cc2ccncc2)cc1,inactive
26,CC1=NN(c2cccc(Cl)c2)C(=O)C12CC(C)=C(C)CS2 (stereo not given),-11.1 (active)
27,O=S(=O)(NC1CCCCC1N1CCCCC1)c1ccc(Cl)cc1 (stereo not given),inactive

row,SMILES,B-score
1,N#C/C=C/N1CCN(Cc2ccc3c(c2)OCO3)CC1,inactive
2,COc1ccccc1N1CC(C(=O)Nc2nnc(SCC(=O)NCC3CCCO3)s2)CC1=O (stereo not given),inactive
3,Cc1ccc2cccc(OCCCOc3ccccc3CO)c2n1,inactive
4,O=C(Nc1ccc(F)cc1)C1CCCN(S(=O)(=O)c2ccc(-n3cnnn3)cc2)C1 (stereo not given),inactive
5,Cc1cccc(N(C)C(=O)CN2C(=O)COc3ccc(S(=O)(=O)N4CCCCCC4)cc32)c1,-8.26 (active)
6,Cc1cc(C)n(CCNS(=O)(=O)c2ccc(Cl)cc2)n1,inactive
7,CC(Sc1nnnn1C)C(=O)NC(=O)NC1CCCCC1 (stereo not given),inactive
8,O=C(/C=C/c1ccc([N+](=O)[O-])cc1)NCCSCc1ccco1,inactive
9,CCC(c1nnnn1Cc1ccco1)N(CCc1ccccc1)Cc1cc2cccc(C)c2[nH]c1=O (stereo not given),-8.62 (active)
10,COc1ccc(-c2nc3c(s2)CCc2onc(-c4ccc(OC)cc4)c2-3)cc1,inactive
11,O=C(NCc1ccco1)c1nc(-c2ccccc2)n(-c2ccccc2)n1,inactive
12,CCc1ccccc1NC(=O)/C(=C/c1ccccc1)c1ccccc1,-8.86 (active)
13,COc1ccc(C(=O)NC2(C(F)(F)F)NC(=O)N(CCCc3ccccc3)C2=O)c(OC)c1OC (stereo not given),inactive
14,Cn1nc(-c2ccccc2)c(-c2nc(-c3ccc(Cl)cc3)no2)c1Cl,-7.35 (active)
15,COc1cc(C(=O)NCC(=O)N2CC=C(c3ccccc3)CC2)cc(OC)c1OC,inactive
16,CCC(c1nnnn1Cc1ccco1)N(CCc1ccccc1)Cc1cc2ccc(OC)cc2[nH]c1=O (stereo not given),inactive
17,COC(=O)c1ccccc1Sc1c(/C=N/OCc2ccc(Cl)cc2)c(C(F)(F)F)nn1C,inactive
18,O=C(/C=C/c1cccc([N+](=O)[O-])c1)N1CCN(Cc2ccccc2)CC1,inactive
19,Cc1cccc2[nH]c(CN(C)C(=O)C3CCC(=O)N(CCc4ccccc4)C3)nc12 (stereo not given),inactive
20,COCCNc1ncnc2c1nc1n2CCCC1,inactive
21,CCC1CCC/C1=N\NC(=O)c1ccc(Cl)cc1 (stereo not given),inactive
22,Cc1ccc(-c2csc(N3CCN(c4cc5c(cc4Cl)nc(-c4ccncc4)n5CCOCCO)CC3)n2)cc1,inactive
23,C(=N\Nc1ccc2ccccc2n1)/c1ccc2c(c1)OCO2,-6.68 (active)
24,Cc1ccc(NC(=O)CC2C(=O)N(Cc3ccccc3)C(=S)N2NC(=O)c2cccc(F)c2)c(C)c1 (stereo not given),inactive
